# High-throughput results from PubChem.
# mHTT-CaM PPI inh: inhibitors of human mutant huntingtin-calmodulin interaction. inhibition, % at 15 µM. 190,000 tested, 3.6% active. P42858. AlphaScreen His-mHTT/GST-CaM binding, luminescence;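 also: 0% = both proteins with DMSO and 100% = one protein alone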
# Pf apPOL inh: Pf-apPOL DNA polymerase inhibition; inhibition, % at 10 µM; Recombinant Pf-apPOL, molecular beacon fluorescence, 1.5 h; 210,000 tested, 0.25% active
# * hit, by the source's call; · = not tested or not shown; ! = not confirmed by another sample. Compounds with a hit are over-represented: about 3.5% of the library has one in this group of screens. Rule as the data show it: active = inhibition above about 50%; inactive = the rest.
SMILES,mHTT-CaM PPI inh,Pf apPOL inh
CC(C)S(=O)(=O)c1cccc(-c2nnc(NC(=O)c3ccc4c(c3)CCCC4)o2)c1,51*,-18
COc1ccccc1C(=O)CC1(O)C(=O)Nc2ccc(Br)cc21 (stereo unspecified),0,-9
CCOc1ccc(/C=C2\N=C(c3cccc(C)c3)OC2=O)cc1,2,5
CC1=NN(c2nc(-c3ccc(C)cc3)cs2)C(=O)/C1=C/c1ccc(N(C)C)cc1,56*,-9
Cc1cccc(N2CC(C(=O)Nc3ccc(Br)cc3)CC2=O)c1C (stereo unspecified),23,0
Cn1cccc1CN1CCc2nc(N3CCCCC3)nc(Oc3ccccc3)c2C1,71*,2
OCCOCCOc1ccc(Br)cc1OCCOCCO,-6,-9
O=C1NC(=Nc2ccccc2)S/C1=C/c1ccccc1Br,-1,0
CCN1C(=O)/C(=C2\C=Cc3ccccc3N2CC)SC1=Nc1ccccc1,97*,-2
O=C(COc1ccc(Br)cc1)Nc1ccccc1Cl,-21,-4
COc1ccc(C)cc1NC(=O)CN(c1cc(C(F)(F)F)ccc1Cl)S(C)(=O)=O,16,-2
O=C(Nc1cccc(N=Cc2cc(Cl)cc([N+](=O)[O-])c2O)c1)c1ccco1,68*,2
COc1ccc(C2Oc3c(ccc4cc(OC)c(OC)cc34)-c3cc(OC)c(OC)cc32)cc1 (stereo unspecified),11,·
Cc1nc(C)c(Cc2ccc(Cl)cc2)c(N2CCN(C(=O)C3CC3)CC2)n1,13,-4
CC(=O)NN1C(=O)CSC1=S,·,5
Cc1cc(N2CCCCC2)nc2ccc(NC(=O)/C=C/c3cccs3)cc12,33,-5
COc1cc(C2CC(=O)Nc3c2c(C)nn3-c2nc3ccccc3s2)ccc1O (stereo unspecified),-3,-2
Cc1cccc(NC(=O)CCCC(=O)O)c1,-1,0
Cn1cnc([N+](=O)[O-])c1Sc1nc2ccccc2[nH]1,2,0
COc1ccc(-c2cc(C(F)(F)F)n3nc(C(=O)NC(C)C)c(Cl)c3n2)cc1OC,-2,2
COc1ccc(CN2CCc3nc(Nc4ccc(F)cc4F)ncc3C2)c(OC)c1OC,53*,-5
Nc1ccc(C(=O)Nc2ccccc2)c(N)c1,95*,-12
Fc1ccc(C2=Nn3c(nnc3-c3ccc(Br)cc3)SC2)cc1,-5,2
CCOc1ccccc1NC(=O)c1ccccc1Br,-7,10
Cc1cc(C)c(NC(=O)C2CCCN2C23CC4CC(CC(O)(C4)C2)C3)c(C)c1 (stereo unspecified),-1,-1
SMILES,mHTT-CaM PPI inh,Pf apPOL inh
CCCc1cc(-c2oncc2-c2ccc3c(c2)OCCO3)c(O)cc1OC,63*,3
CCc1cc2c(=O)c(-c3nc4ccccc4n3C)c(COCC(=O)O)oc2cc1OC(=O)C(C)(C)C,51*,-3
CCCCC[C@H](C)N1C[C@@H](COCc2ccccc2)Oc2cc(N3CCC[C@H]3CO)ccc2S1(=O)=O,14,-3
CC(C)N1CCN(C(=O)c2cc3cn(C(C)C)cc3s2)CC1,22,-5
O=C(Nc1ccc2nc(-c3ccco3)c(-c3ccco3)nc2c1)N1CCOCC1,76*,-5
CCCCOC(=O)COc1ccc2c3c(c(=O)oc2c1)CCCC3,-20,-1
COC(c1cccs1)c1c(C)[nH]c2ccccc12 (stereo unspecified),60*,4
COc1cccc(Nc2nc(-c3cc(C)ccc3C)cs2)c1,63*,-2
COc1ccccc1C1NC(=O)NC(C)=C1C(=O)Nc1ccc(F)c(F)c1 (stereo unspecified),6,0
Cc1nc(-c2ccccc2)nc2c1CCC(=O)N2C,-11,2
O=C1CC(=Nc2ccc(Br)cc2)NN1c1ccccc1,77*,-9
CC(=O)N1CCc2cn(CC(C)C)c3cccc(c23)C1,44,-2
CCC(C)NC(=O)C1c2ccccc2C(=O)N1Cc1ccccc1OC (stereo unspecified),10,-6
CCOc1ccccc1NC(=O)N1CCCC1c1nc(-c2cccc(OC)c2)no1 (stereo unspecified),5,0
COc1ccccc1C(=O)N1CCCN(c2cc(-c3ccccc3)[nH]n2)CC1,57*,-2
Cc1cccc(CNC(=O)c2nn(C)c3c2CN(C(=O)c2ccccc2C)CC3)c1,27,-12
Cc1ccc(S(=O)(=O)N2CCC(c3cc(N)on3)CC2)cc1,19,-2
O=C1C2=C(Nc3[nH]c(=O)[nH]c(=O)c3C2c2ccc(Cl)cc2)c2ccccc21 (stereo unspecified),67*!,-4
O=C(c1ccc2nc(N3C(=O)CCC3=O)sc2c1)N(CCO)c1ccccc1,10,-4
CCOc1ccc(NC(NC(=O)c2cccs2)C(=O)c2ccccc2)cc1 (stereo unspecified),56*,-1
Cc1cccc2c1[nH]c1nc(NN)nnc12,66*,-1
CCCNc1cc(N2CCC(CCC(=O)Nc3ccc4c(c3)OCCO4)CC2)ncn1,9,-4
Cc1ccnc(NC(c2cccnc2)c2ccc3ccc(C)nc3c2O)c1 (stereo unspecified),76*,-6
COc1cc(C=C(C#N)c2nc(-c3cccc4ccccc34)cs2)cc(OC)c1OC(C)=O,10,-6
Cc1nc2c(C(=O)NCCc3ccccc3)cnn2c(C)c1Cc1ccc(F)cc1,80*,-4
SMILES,mHTT-CaM PPI inh,Pf apPOL inh
COCCC1CCN(C(=O)c2ccccn2)CC1,-3,-6
CCOc1ccc(C(=O)N2CCCCC2)cc1OCC,-2,-6
COCOCCn1cc(CN2CCS(=O)(=O)N(Cc3ccc(-c4ccc(C)cc4)cc3)C(CC(C)C)C2=O)nn1 (stereo unspecified),16,-9
N#CC1=C(N)Oc2n[nH]c(-c3ccccc3)c2C12c1ccccc1-c1ccccc12,90*,-2
COCOCCn1cc(CN2CCS(=O)(=O)N(Cc3ccc(-c4ccc(F)cc4)cc3)C(CC(C)C)C2=O)nn1 (stereo unspecified),69*,-10
COc1cccc(C2N(c3ccc(Cl)c(Cl)c3)C(=O)C3CCCN32)c1 (stereo unspecified),99*,-4
Cc1ccnc(NS(=O)(=O)c2ccc(NC(=O)CSc3nc(C)cc(=O)[nH]3)cc2)n1,-3,-2
O=C(c1n[nH]c2c1CCCCCC2)N1CCc2c(nc3cc(-c4ccccc4)[nH]n3c2=O)C1,19,0
COc1ccc(OC)c(C(O)CN2CCN(c3cccc(Cl)c3)CC2)c1 (stereo unspecified),-1,-5
Cc1ccccc1SCCNC(=O)Nc1cc(F)c(F)cc1Cl,-28,2
OC[C@@H]1[C@@H](c2ccccc2)C(c2ccc(F)cc2)=NN1c1ccccc1,67*,-6
O=C(C1CCN(CC2CC=CCC2)CC1)N1CCCC1 (stereo unspecified),2,-3
COc1cc(Cl)c(/C=C2\C(=O)Nc3ccc(Br)cc32)cc1OC,42,-53
O=C1c2[nH]nc(-c3ccccc3)c2C(c2cccc([N+](=O)[O-])c2)N1c1ccccc1 (stereo unspecified),28,28
CCOC(=O)CCC(=O)NCCC1CCCCN1S(=O)(=O)c1ccc(C)cc1 (stereo unspecified),-4,-2
Cc1ccc(C)c(N2CCN(C(=O)C3c4ccccc4CCN3C(=O)C3CC3)CC2)c1 (stereo unspecified),57*,-2
